Reference: the supplement of paper PMC8975748
Structures can show the parent of a compound that is named as a salt. ± gives the standard deviation of the averaged measurements.

Tests used:
[1] = test system: Saccharomyces cerevisiae BY4741 SeMeCo community; assay: mean cell size (pixel area) (pixels); higher = larger cells; conditions: 10 µM; 24 h; SM minimal medium
In short: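 A fluorescent Saccharomyces cerevisiae BY4741 community carrying four plasmids was used, with each plasmid complementing one auxotrophy and bearing a fluorescent marker. An overnight preculture at OD600 = 1.0 was diluted to OD600 = 0.3, and 70 µl went into 384-well plates acoustically predosed with drug (final 10 µM) in SM medium for 24 h. After paraformaldehyde fixation, cells were imaged by automated confocal microscopy and analysed in Harmony, giving the mean cell pixel area per well. Each value is the average of 3 replicates. Same SeMeCo high-content imaging drug screen: Selleck FDA-approved drugs at 10 µM, 24 h in SM medium, 384-well plates, 3 replicates.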

[2] = test system: Saccharomyces cerevisiae BY4741 SeMeCo community; assay: z-score of prototroph abundance vs DMSO median; higher = larger share of this subpopulation than in DMSO controls; conditions: 10 µM; 24 h; SM minimal medium; subpopulation (auxotrophy): Prototroph
In short: (§1)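 Scoring was based on each subpopulation's abundance, expressed as a z-score against the vehicle-well median. A Saccharomyces cerevisiae BY4741 community with four plasmids, each restoring one auxotrophy and encoding a distinct fluorescent protein, was pre-grown overnight to OD600 1.0, diluted to 0.3, and added at 70 µl to 384-well plates acoustically predosed with library drugs (10 µM final). It then grew 24 h in minimal SM medium before paraformaldehyde fixation and automated confocal microscopy, with single-auxotroph fluorescent strains setting thresholds and autofluorescence correction.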

[3] = test system: Saccharomyces cerevisiae BY4741 SeMeCo community; assay: z-score of subpopulation abundance vs DMSO median, subpopulation auxotrophic for M; higher = larger share of this subpopulation than in DMSO controls; conditions: 10 µM; 24 h; SM minimal medium; subpopulation (auxotrophy): M
In short: as §1

[4] = test system: Saccharomyces cerevisiae BY4741 SeMeCo community; assay: z-score of subpopulation abundance vs DMSO median, subpopulation auxotrophic for L; higher = larger share of this subpopulation than in DMSO controls; conditions: 10 µM; 24 h; SM minimal medium; subpopulation (auxotrophy): L
In short: as §1

[5] = test system: Saccharomyces cerevisiae BY4741 SeMeCo community; assay: z-score of subpopulation abundance vs DMSO median, subpopulation auxotrophic for U; higher = larger share of this subpopulation than in DMSO controls; conditions: 10 µM; 24 h; SM minimal medium; subpopulation (auxotrophy): U
In short: as §1

[6] = test system: Saccharomyces cerevisiae BY4741 SeMeCo community; assay: z-score of subpopulation abundance vs DMSO median, subpopulation auxotrophic for H; higher = larger share of this subpopulation than in DMSO controls; conditions: 10 µM; 24 h; SM minimal medium; subpopulation (auxotrophy): H
In short: as §1

[7] = test system: Saccharomyces cerevisiae BY4741 SeMeCo community; assay: z-score of subpopulation abundance vs DMSO median, subpopulation auxotrophic for LU; higher = larger share of this subpopulation than in DMSO controls; conditions: 10 µM; 24 h; SM minimal medium; subpopulation (auxotrophy): LU
In short: as §1

[8] = test system: Saccharomyces cerevisiae BY4741 SeMeCo community; assay: z-score of subpopulation abundance vs DMSO median, subpopulation auxotrophic for LM; higher = larger share of this subpopulation than in DMSO controls; conditions: 10 µM; 24 h; SM minimal medium; subpopulation (auxotrophy): LM
In short: as §1

[9] = test system: Saccharomyces cerevisiae BY4741 SeMeCo community; assay: z-score of subpopulation abundance vs DMSO median, subpopulation auxotrophic for HM; higher = larger share of this subpopulation than in DMSO controls; conditions: 10 µM; 24 h; SM minimal medium; subpopulation (auxotrophy): HM
In short: as §1

[10] = test system: Saccharomyces cerevisiae BY4741 SeMeCo community; assay: z-score of subpopulation abundance vs DMSO median, subpopulation auxotrophic for HU; higher = larger share of this subpopulation than in DMSO controls; conditions: 10 µM; 24 h; SM minimal medium; subpopulation (auxotrophy): HU
In short: as §1

[11] = test system: Saccharomyces cerevisiae BY4741 SeMeCo community; assay: z-score of subpopulation abundance vs DMSO median, subpopulation auxotrophic for HL; higher = larger share of this subpopulation than in DMSO controls; conditions: 10 µM; 24 h; SM minimal medium; subpopulation (auxotrophy): HL
In short: as §1

[12] = test system: Saccharomyces cerevisiae BY4741 SeMeCo community; assay: z-score of subpopulation abundance vs DMSO median, subpopulation auxotrophic for HLU; higher = larger share of this subpopulation than in DMSO controls; conditions: 10 µM; 24 h; SM minimal medium; subpopulation (auxotrophy): HLU
In short: as §1

[13] = test system: Saccharomyces cerevisiae BY4741 SeMeCo community; assay: z-score of subpopulation abundance vs DMSO median, subpopulation auxotrophic for HLM; higher = larger share of this subpopulation than in DMSO controls; conditions: 10 µM; 24 h; SM minimal medium; subpopulation (auxotrophy): HLM
In short: as §1

[14] = test system: Saccharomyces cerevisiae BY4741 SeMeCo community; assay: z-score of subpopulation abundance vs DMSO median, subpopulation auxotrophic for HUM; higher = larger share of this subpopulation than in DMSO controls; conditions: 10 µM; 24 h; SM minimal medium; subpopulation (auxotrophy): HUM
In short: as §1

[15] = test system: Saccharomyces cerevisiae BY4741 SeMeCo community; assay: z-score of subpopulation abundance vs DMSO median, subpopulation auxotrophic for LUM; higher = larger share of this subpopulation than in DMSO controls; conditions: 10 µM; 24 h; SM minimal medium; subpopulation (auxotrophy): LUM
In short: as §1

[16] = test system: Saccharomyces cerevisiae BY4741 SeMeCo community; assay: z-score of subpopulation abundance vs DMSO median, subpopulation auxotrophic for HLUM; higher = larger share of this subpopulation than in DMSO controls; conditions: 10 µM; 24 h; SM minimal medium; subpopulation (auxotrophy): HLUM
In short: as §1

[17] = test system: Saccharomyces cerevisiae BY4741 SeMeCo community; assay: z-score of subpopulation abundance vs DMSO median, subpopulation auxotrophic for UM; higher = larger share of this subpopulation than in DMSO controls; conditions: 10 µM; 24 h; SM minimal medium; subpopulation (auxotrophy): UM
In short: as §1

Row | SMILES | mean cell size [1] | z-score of prototroph abundance [2] | z-score of subpopulation abundance [3] | z-score of subpopulation abundance [4] | z-score of subpopulation abundance [5] | z-score of subpopulation abundance [6] | z-score of subpopulation abundance [7] | z-score of subpopulation abundance [8] | z-score of subpopulation abundance [9] | z-score of subpopulation abundance [10] | z-score of subpopulation abundance [11] | z-score of subpopulation abundance [12] | z-score of subpopulation abundance [13] | z-score of subpopulation abundance [14] | z-score of subpopulation abundance [15] | z-score of subpopulation abundance [16] | z-score of subpopulation abundance [17]
1 | O=C1NCC2(CCN(CCc3ccccc3)CC2)O1 [Fenspiride HCl] | 12.6 ± 0.16 | -0.38 | 0.25 | -0.18 | 0.18 | -0.41 | -0.49 | -0.15 | -0.15 | -0.8 | 0.27 | 1.03 | 0.35 | -0.64 | -0.59 | 1.16 | –
2 | CN[C@@H]1[C@H](O)[C@H](NC)[C@H]2O[C@@]3(O)C(=O)C[C@@H](C)O[C@H]3O[C@@H]2[C@H]1O [Spectinomycin 2HCl] | 12.6 ± 0.18 | – | -0.21 | -1.34 | 0.77 | -0.79 | -0.16 | -1.03 | -0.56 | 0.25 | -0.34 | 0.02 | -0.57 | -0.21 | -0.18 | -0.32 | 0.51
3 | Cn1nnnc1SCC1=C(C(=O)O)N2C(=O)[C@@H](NC(=O)[C@H](OC=O)c3ccccc3)[C@H]2SC1 [Cefamandole nafate] | 12.6 ± 0.23 | -0.92 | 0.49 | 0.3 | 0.1 | 0.14 | -1.46 | 0.72 | 0.71 | 0.51 | 0.65 | 0.38 | -0.57 | -0.54 | – | 0.78 | 2.08
4 | O=C1CN(/N=C/c2ccc(-c3ccc([N+](=O)[O-])cc3)o2)C(=O)N1 [Dantrolene sodium hemiheptahydrate] | 12.7 ± 0.17 | – | 3.93 | 1.44 | -4.45 | 2.07 | -1.88 | 1.95 | 1.38 | -2.96 | 1.61 | -1.02 | 2.77 | -1.65 | -1.33 | 0.57 | -3.9
5 | CN1CCN(c2cc3c(cc2F)c(=O)c(C(=O)O)cn3-c2ccc(F)cc2)CC1 [Difloxacin hydrochloride] | 12.1 ± 0.29 | 0.85 | 0.06 | -0.28 | -0.57 | -2.54 | -0.13 | -0.31 | -0.76 | -0.87 | -1.38 | -0.55 | -0.2 | -0.72 | -0.26 | 0.23 | –
6 | OC(c1cc(C(F)(F)F)nc2c(C(F)(F)F)cccc12)C1CCCCN1 (stereo not drawn) [Mefloquine HCl] | 12.3 ± 0.37 | -0.39 | -0.32 | 0.1 | 0.95 | -0.01 | 1.02 | 0.3 | 0.44 | -0.36 | 0.36 | 0.29 | 0 | 0.3 | – | 0.33 | 0.92
7 | CCN(CC)CCOc1ccc(C(=C(Cl)c2ccccc2)c2ccccc2)cc1 [Clomifene citrate] | 12.1 ± 0.14 | – | 0.99 | 0.3 | 0.29 | 0.53 | 1.04 | 1.33 | 1.75 | 1.86 | 1.64 | 2.19 | 1.37 | 1.42 | 1.75 | 0.41 | 0.9
8 | CC(C)COCC(CN(Cc1ccccc1)c1ccccc1)N1CCCC1 (stereo not drawn) [Bepridil hydrochloride] | 12.5 ± 0.16 | – | -0.18 | 0.85 | -0.09 | 1.08 | 1.16 | -0.16 | 0.11 | 0.45 | – | 0.92 | 2.56 | 1.35 | 1.57 | 2.72 | 0.18
9 | COc1ccc2cc(C(=O)O)ccc2c1 [6-Methoxy-2-naphthoic acid] | 13.4 ± 0.15 | 2.36 | -2.65 | 0.27 | -1.91 | 2.01 | -1.63 | -1.51 | 0.22 | -0.63 | 0.89 | 0.62 | 3.71 | -1.83 | – | 1.63 | -3.74
